Source: PubChem BioAssay (NCI)
This is part of a sample that, as a whole, favours compounds with a hit. Of some 79,000 tested, about 15% had one in any assay. A number with no mark means an inactive call. Active and inactive are the calls of the source. Cut-off read from the data, not from the text of the source: active = growth inhibition above about 70%; inactive = the rest.

How the values were obtained:
[1] = NCI Yeast Anticancer Drug Screen. Data for the rad50 strain (AID 155);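 note: 0% = growth of vehicle-only cultures of the same strain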; details: S. cerevisiae rad50 strain growth inhibition, active compounds read high
Outline: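 Genetically altered yeast (DNA repair pathway); compound treatment; growth inhibition vs vehicle ctrl.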

[2] = NCI Yeast Anticancer Drug Screen. Data for the mec2-1 strain (AID 157); details: S. cerevisiae mec2-1 strain, active compounds read high
Outline: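 Yeast mec2-1 mutant treated with compound. Readout: growth inhibition vs vehicle controls.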

[3] = NCI Yeast Anticancer Drug Screen. Data for the sgs1 mgt1 strain (AID 161);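 note: 0% = growth of cultures given vehicle only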; details: S. cerevisiae sgs1 mgt1 strain, active compounds read high
Outline: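 Read-out: growth inhibition vs vehicle controls. Cells: mutant yeast strain deficient in DNA damage repair.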

[4] = NCI Yeast Anticancer Drug Screen. Data for the cln2 rad14 strain (AID 165);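 note: 0% = growth equal to vehicle treated cultures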; details: S. cerevisiae cln2 rad14 strain, active compounds read high
Outline: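 cln2 rad14 yeast strain; compound exposure; growth inhibition read vs vehicle controls.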

[5] = NCI Yeast Anticancer Drug Screen. Data for the bub3 strain (AID 167); details: S. cerevisiae bub3 mutant strain, active compounds read high
Outline: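 Yeast carrying a defined mutation is treated with each compound, and growth is compared with that of vehicle-exposed cells to give inhibition.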

[6] = NCI Yeast Anticancer Drug Screen. Data for the mlh1 rad18 strain (AID 175); details: S. cerevisiae mlh1 rad18 strain growth inhibition, active compounds read high
Outline: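 Yeast w/ defined DNA-repair lesions; compound exposure; growth vs vehicle controls → % inhibition.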

[7] = at 5.0 µM (retest, dose inferred, filed as 0.5)
[8] = at 50.0 µM (retest, dose inferred, filed as 5.0)

Compound | growth inhibition [1, 7] | growth inhibition [1, 8] | growth inhibition ([1]; at 50.0 µM) | growth inhibition [2, 7] | growth inhibition [2, 8] | growth inhibition ([2]; at 50.0 µM) | growth inhibition [3, 7] | growth inhibition [3, 8] | growth inhibition ([3]; at 50.0 µM) | growth inhibition [4, 7] | growth inhibition [4, 8] | growth inhibition ([4]; at 50.0 µM) | growth inhibition [5, 7] | growth inhibition [5, 8] | growth inhibition ([5]; at 50.0 µM) | growth inhibition [6, 7] | growth inhibition [6, 8] | growth inhibition ([6]; at 50.0 µM)
NCCOB(c1ccccc1)c1ccccc1 | 12% | 99% (active) | 53.1% | 0% | 99% (active) | 54.2% | 3% | 99% (active) | 50.5% | 8% | 99% (active) | 99% (active) | 1% | 99% (active) | 99.3% (active) | 5% | 99% (active) | 51.3%
COc1ccccc1C(=O)Nc1ccc(Cl)c(C(=O)OC(C)C)c1 | 16% | 33% | -1.8% | 7% | 20% | 22.2% | 14% | -32% | 70.8% (active) | 14% | 38% | 58.6% | 13% | 47% | 73.2% (active) | 15% | 65% | 28.7%
CCCCCCC[n+]1ccc(C(=O)c2ccccc2)cc1 | 99% (active) | 99% (active) | 99.4% (active) | 100% (active) | 99% (active) | 94.3% (active) | 100% (active) | 100% (active) | 99.5% (active) | 99% (active) | 100% (active) | 80.2% (active) | 99% (active) | 99% (active) | 99.3% (active) | 99% (active) | 99% (active) | 99.5% (active)
COc1nc2c(ccn2C2OC(COC(C)=O)C(OC(C)=O)C(OC(C)=O)C2OC(C)=O)c(=O)n1C (stereo not given) | 2% | -2% | 15.2% | 1% | -4% | 14.8% | -5% | -5% | 4.45% | -2% | -3% | 2.35% | -2% | -8% | -5.9% | 1% | -2% | 2.15%
O=C(Nc1cccc(Cl)c1)OCCOC(=O)Nc1cccc(Cl)c1 | 30% | 99% (active) | 99.5% (active) | 3% | 99% (active) | 99.2% (active) | 22% | 100% (active) | 99.3% (active) | 2% | 98% (active) | 98.4% (active) | -4% | 99% (active) | 99.4% (active) | 4% | 98% (active) | 98.9% (active)
O=C(Nc1c(Cl)cc([N+](=O)[O-])cc1Cl)/C(=N\Nc1cccc(Cl)c1)c1c(O)c2ccccc2oc1=O | 15% | 15% | 69% | 25% | 25% | 18.1% | 14% | 14% | -1% | 8% | 8% | 25.7% | 5% | 5% | 31% | 26% | 26% | 47.3%
C/C=C\C=N\NC(N)=S | 4% | 5% | 8.9% | -3% | 5% | 83.7% (active) | 3% | 6% | -17.4% | 3% | -3% | -24.6% | 2% | 7% | -2.1% | 2% | 1% | 28.6%
Oc1[nH]c2ccccc2c1N=NC(=S)N1CCCCCC1 | 6% | 98% (active) | 54.5% | -5% | 97% (active) | 72.2% (active) | -13% | 98% (active) | 83.2% (active) | -17% | 98% (active) | 78.5% (active) | -28% | 99% (active) | 87.1% (active) | -8% | 98% (active) | 79.8% (active)
CCCCc1c2c(nc3c1CC/C(=C\c1ccccc1)C3=O)CCCC2 | -23% | 97% (active) | 65.8% | -7% | 98% (active) | 48.5% | -11% | 97% (active) | 69.6% | -1% | 97% (active) | 38% | -1% | 98% (active) | 54% | -19% | 97% (active) | 49.7%
COc1ccc(C2c3cc4c(cc3OC(O)C2C)OCO4)c(OC)c1 (stereo not given) | -2% | 96% (active) | 85.6% (active) | 1% | 95% (active) | 58.5% | 5% | 95% (active) | 83.8% (active) | -8% | 89% (active) | 68.9% | -4% | 88% (active) | 68.8% | -5% | 97% (active) | 87.5% (active)
CC12CCC(O)CC1=CCC1C2CCC2(C)c3nc(C#N)c(=N)n(O)c3CC12 (stereo not given) | 12% | 96% (active) | 98.5% (active) | 0% | 71% (active) | 98.7% (active) | 6% | 93% (active) | 99.2% (active) | 4% | 89% (active) | 98.5% (active) | 1% | 81% (active) | 98% (active) | 44% | 85% (active) | 99.2% (active)
Cc1cc(=O)c2cc(N=Cc3ccc([N+](=O)[O-])o3)ccc2o1 | -1% | 72% (active) | 74.9% (active) | -10% | 23% | 17.9% | -6% | 54% | 42.6% | 0% | 10% | 21.2% | -4% | 6% | 6.1% | 10% | 49% | 40%
C#CCCCCCOC(=O)c1cc([N+](=O)[O-])cc([N+](=O)[O-])c1 | 97% (active) | 99% (active) | 98.5% (active) | 99% (active) | 99% (active) | 99% (active) | 99% (active) | 99% (active) | 99% (active) | 95% (active) | 98% (active) | 98.1% (active) | 98% (active) | 99% (active) | 99.2% (active) | 99% (active) | 99% (active) | 98% (active)
COC(=O)C1(C)CC2C(C)(CCC3(C)C4=CC=C5C(=CC(=O)C(O)=C5C)C4(C)CCC23C)CC1O (stereo not given) | 44% | 98% (active) | 85.8% (active) | 44% | 98% (active) | 87.9% (active) | 48% | 98% (active) | 90.3% (active) | 51% | 97% (active) | 88% (active) | 75% (active) | 98% (active) | 87.3% (active) | 50% | 96% (active) | 85.8% (active)
CCC(=O)Oc1ccc(-c2ccccc2)cc1Cl | -3% | 98% (active) | 97% (active) | -3% | 99% (active) | 98.2% (active) | -2% | 96% (active) | 97.5% (active) | -2% | 98% (active) | 96% (active) | 14% | 99% (active) | 98.8% (active) | 0% | 98% (active) | 98.2% (active)
CC(C)C12CCC3(CCC4C(C)(C(=O)O)CCCC4(C)C3C1)C(CN)C2 (stereo not given) | 3% | 98% (active) | 97.3% (active) | 9% | 98% (active) | 95.5% (active) | 17% | 95% (active) | 94.9% (active) | -20% | 98% (active) | 97.8% (active) | -4% | 98% (active) | 96% (active) | 6% | 98% (active) | 93.3% (active)
O=c1oc(-c2ccccc2)nc2ccccc12 | 4% | 41% | 76.5% (active) | 4% | 17% | 31.2% | 0% | 9% | 58.9% | 4% | 4% | 27.5% | 0% | 11% | 38.9% | -4% | 20% | 42.8%
CCCCCN(CCCCC)C(C)C(=O)c1ccc2cc(Br)c3ccccc3c2c1 (stereo not given) | 17% | 61% | 93.9% (active) | 9% | 46% | 90.4% (active) | 13% | 71% (active) | 90.7% (active) | -2% | 42% | 88.7% (active) | 14% | 66% | 87.1% (active) | 7% | 63% | 95.5% (active)
CC(=O)OC(c1ccc(Cl)cc1)c1ccc(Cl)cc1 | -43% | 1% | 16.5% | -11% | -8% | -2% | -7% | 20% | 18.8% | -17% | 4% | 8.85% | 2% | 0% | 0.2% | -22% | 16% | 18.9%
c1ccc([P+](c2ccccc2)(c2ccccc2)C2c3ccccc3-c3ccccc32)cc1 | 68% | 98% (active) | 91.2% (active) | 55% | 98% (active) | 92.8% (active) | 86% (active) | 99% (active) | 89.5% (active) | 31% | 97% (active) | 88.5% (active) | 57% | 99% (active) | 86.5% (active) | 69% | 98% (active) | 86.2% (active)
